Measurements reported in PubChem BioAssay (NCI).
About 83,000 compounds went through this panel and 20% of them were active in at least one assay; those are over-represented in the sample as a whole.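 Compound tested at a single concentration for 48 hours in 96-well plates; a percent growth value below 10 was scored as active.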 A number with no mark means an inactive call. Calls of active or inactive are those of the source.

Tests used:
Assay in all cases: NCI-60 one-dose screen, 48 h (100 = growth as untreated, 0 = no growth, -100 = all killed)
Details in all cases: 10 µM unless noted
HCT-15 colon = tested on: HCT-15 colon
HT29 colon = tested on: HT29 colon
SNB-75 CNS = tested on: SNB-75 CNS
SNB-19 CNS = tested on: SNB-19 CNS
U251 CNS = tested on: U251 CNS
PC-3 prostate = tested on: PC-3 prostate
SK-MEL-5 melanoma = tested on: SK-MEL-5 melanoma
UACC-62 melanoma = tested on: UACC-62 melanoma
LOX IMVI melanoma = tested on: LOX IMVI melanoma
SK-MEL-28 melanoma = tested on: SK-MEL-28 melanoma

SMILES	growth (HCT-15 colon)	growth (HT29 colon)	growth (SNB-75 CNS)	growth (SNB-19 CNS)	growth (U251 CNS)	growth (PC-3 prostate)	growth (SK-MEL-5 melanoma)	growth (UACC-62 melanoma)	growth (LOX IMVI melanoma)	growth (SK-MEL-28 melanoma)
CCOC(=O)c1cc2c(=O)oc3ccccc3c2oc1=O	96%	96%	82.1%	105%	91.6%	69.3%	106%	95.8%	91.5%	116%
CCCNC(=O)Oc1ccc(/C(=C(/C)Cc2ccc(OC)cc2)c2ccc(OCCCN(C)C)cc2)cc1	70.3%	25.7%	80.8%	88.8%	63.5%	74.4%	86.9%	102%	73.4%	94.1%
O=C(Nc1ccc(-c2nc(N3CCOCC3)c3cccn3n2)cc1)Nc1cccnc1	6.69% (active)	7.6% (active)	-26.5% (active)	5.92% (active)	7.85% (active)	3.8% (active)	-71.5% (active)	-28.6% (active)	-1.37% (active)	-17.3% (active)
CCOC(=O)c1cnc2ccccc2c1Cl	101%	101%	78.2%	99.2%	102%	90.9%	88.1%	95.2%	86.2%	103%
COc1ccc2c3c([nH]c2c1)C(=O)c1nc(C)ccc1C3=O	22.3%	74.9%	-4.19% (active)	46.1%	45.6%	45.7%	-95.1% (active)	-29.3% (active)	19.1%	83.7%
CCCc1cc(NC)nc(S(=O)(=O)CC)n1	104%	107%	88.6%	102%	107%	109%	104%	93.8%	103%	106%
COc1ccc(-c2nc(SCC(C)C)nc(N/N=C\c3ccc(F)cc3)c2C#N)cc1	85.3%	90.5%	80%	81%	94.5%	84.9%	103%	88.6%	97.4%	98.8%
OCCOCCN(Cc1ccccn1)Cc1cc(I)cc(I)c1O	24.2%	98.5%	99.9%	94.7%	83.5%	75.5%	93.9%	94.8%	62.3%	95.4%
Fc1ccc(Nc2nc3nonc3nc2Nc2ccc(I)cc2)cc1	6.8% (active)	3% (active)	-5.57% (active)	18.6%	-45% (active)	4.86% (active)	-72.7% (active)	-21.4% (active)	-26.9% (active)	17.1%
COc1cc2c(c(OC)c1OC)C(=O)CC(c1cccc(NC(=O)c3ccc(Br)cc3)c1)O2 (stereo not given)	29.8%	46%	47.7%	64.6%	42.2%	20.9%	4.06% (active)	18.8%	43.3%	57%
Cc1ccc2c(n1)C(=O)c1[nH]c3ccccc3c1C2=O	18.8%	26.6%	-37.8% (active)	46.9%	40.9%	35.3%	-94% (active)	-64.2% (active)	16.4%	78.6%
CN1CCN(C(=O)OCc2ccc3c(Cl)cc(Cl)c(O)c3n2)CC1	22.8%	103%	70.7%	53.3%	36.6%	44.1%	49.6%	60%	49.3%	67.1%
CN1CCN(c2ccc(NC(=O)c3cncnc3Nc3ccc(OCc4ccccn4)c(Cl)c3)cc2)CC1	-44.4% (active)	-14.8% (active)	59.8%	69.6%	2.96% (active)	61%	47.2%	-69.9% (active)	-22.1% (active)	-86% (active)
N#C/C(=C\c1ccc(Br)cc1)n1nnc2ccc(F)cc21	-18.2% (active)	3.64% (active)	0.279% (active)	19.5%	1.71% (active)	7.5% (active)	6.12% (active)	-54.7% (active)	-63.7% (active)	-5.29% (active)
c1cc2[nH]ncc2cc1-c1nc2ccc3[nH]ncc3c2c2c1CCCC2	7.1% (active)	4.84% (active)	-3.31% (active)	24.3%	15.7%	23.1%	-56.1% (active)	1.74% (active)	16.2%	-0.43% (active)
CCCCCCC1(C)NCCO1 (stereo not given)	103%	106%	97%	94.9%	92.4%	94%	112%	86.7%	103%	110%
COC(=O)c1cc(-c2ccccc2)[nH]c1N/N=C/c1c(Cl)cccc1Cl	15%	-8.44% (active)	0.903% (active)	13.6%	12.1%	5.23% (active)	16.8%	42.4%	21%	11.4%
COC1C[C@H](O[C@@H]2C[C@H](O[C@@H]3C[C@H](O[C@@H]4C(=O)c5c(cc6cc(O[C@H]7C[C@@H](O[C@H]8C[C@@H](O)[C@H](O)C(C)O8)[C@H](O)C(C)O7)c(C)c(O)c6c5O)C[C@H]4C(OC)C(=O)[C@@H](O)[C@@H](C)O)OC(C)[C@H]3O)OC(C)[C@@H]2O)OC(C)[C@@H]1O (stereo not given in full)	44.3%	-8.54% (active)	-59% (active)	0.994% (active)	0.915% (active)	9.36% (active)	-37.9% (active)	-64.7% (active)	-3.35% (active)	-22.9% (active)
COc1ccc(-c2csc(N(C(=O)N3CCN(c4cc5c(cc4F)c(=O)c(C(=O)O)cn5C4CC4)CC3)c3ccccc3)n2)cc1	9.72% (active)	3.36% (active)	22.5%	20.8%	19.1%	9.97% (active)	-21.6% (active)	13%	2.06% (active)	36.3%
C#CCOc1cccc(Nc2ncnc3c(NC(=O)C=C)cccc23)c1	21.3%	5.3% (active)	23%	28.1%	24.7%	23.8%	8.31% (active)	17.4%	8% (active)	52.1%
CCOP(=O)(OCC)c1nc(-c2ccccc2)oc1NCc1cccnc1	107%	111%	92.9%	97.5%	107%	101%	103%	106%	103%	113%
COc1ccc(/C=N/NC(=O)CCN2c3ccccc3Sc3ccccc32)cc1	43.9%	57%	80.1%	75.4%	91.5%	61.4%	70.4%	63%	60.9%	80.9%
COC(=O)CNC(=O)[C@H](Cc1ccccc1)NCc1ccncc1	101%	86.6%	92.4%	97.7%	92.3%	87.2%	101%	99.3%	103%	114%
CCOC(=O)C(=Cc1cccc(Br)c1)C(=O)OCC	15.1%	18%	13.2%	50.9%	26.8%	40.8%	50.3%	44.2%	-8.96% (active)	39.2%
COc1cc2c(c(OC)c1OC)CCC(c1cccc(C(=O)Nc3cccc(Br)c3)c1)O2 (stereo not given)	67%	58.1%	69%	81.6%	71.5%	49.1%	55.6%	52.8%	74%	87.9%
